Values joined by “and” are separate entries in the source; they are usually repeats but may differ in a detail not shown here. Identical values can stand only once. The whole screen tested about 5,500 compounds, of which about 2,000 (36%) were called active. Roughly 18% stayed inconclusive and do not appear here. Rule as the data show it: active = normalized growth mostly below about 0.91 (no sharp cut-off); inconclusive = no clear call, values can overlap the other calls; inactive = mostly above about 0.92. The list shows a part of the results.
Assay: chemical genetic growth profiling, strain panel (AID 1159580);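 also: tested at 20 µM; growth read once vehicle control cultures reached saturation at 30 °C; 1 = growth at the plate median or of vehicle wells; lower values mean less growth of the strain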
Details: S. cerevisiae deletion strains, growth OD

Measured: normalized growth

CC(C)N(CCC(C(N)=O)(c1ccccc1)c1ccccn1)C(C)C (stereo unspecified)
active: locus YAL021C, strain ccr4, active compounds read low 0.0708 | locus YAL026C, strain drs2, active compounds read low 0.0629 | locus YAL030W, strain snc1, active compounds read low 0.233 | locus YBL061C, strain skt5, active compounds read low 0.15 | locus YBR009C, strain hhf1, active compounds read low 0.103 | locus YBR023C, strain chs3, active compounds read low 0.171 | locus YBR171W, strain sec66, active compounds read low 0.0831 | locus YBR231C, strain swc5, active compounds read low 0.0926 | locus YBR279W, strain paf1, active compounds read low 0.0794 | locus YCL011C, strain gbp2, active compounds read low 0.062 | locus YCL016C, strain dcc1, active compounds read low 0.251 | locus YCL061C, strain MRC1, active compounds read low 0.0703 | locus YCL069W, strain vba3, active compounds read low 0.0939 | locus YCR088W, strain abp1, active compounds read low 0.0673 | locus YDL040C, strain nat1, active compounds read low 0.471 | locus YDR001C, strain nth1, active compounds read low 0.0635 | locus YDR069C, strain doa4, active compounds read low 0.0647 | locus YDR137W, strain rgp1, active compounds read low 0.0968 | locus YDR159W, strain sac3, active compounds read low 0.388 | locus YDR195W, strain ref2 0.12 | locus YDR297W, strain sur2, active compounds read low 0.0705 | locus YDR334W, strain swr1, active compounds read low 0.0666 | locus YDR335W, strain msn5, active compounds read low 0.0613 | locus YDR392W, strain spt3, active compounds read low 0.112 | locus YEL003W, strain gim4, active compounds read low 0.0565 | locus YEL037C, strain rad23, active compounds read low 0.0584 | locus YEL061C, strain CIN8 (second series), active compounds read low 0.0634 | locus YER015W, strain faa2, active compounds read low 0.0627 | locus YER016W, strain bim1, active compounds read low 0.0943 | locus YER111C, strain swi4, active compounds read low 0.082 | locus YER155C, strain BEM2 (second series), active compounds read low 0.1 | locus YFR010W, strain ubp6, active compounds read low 0.0698 | locus YGL167C, strain pmr1, active compounds read low 0.563 | locus YGL173C, strain kem1, active compounds read low 0.114 | locus YGL227W, strain vid30, active compounds read low 0.0631 | locus YGL240W, strain doc1, active compounds read low 0.129 | locus YGL253W, strain hxk2, active compounds read low 0.0581 | locus YHR013C, strain ard1, active compounds read low 0.114 | locus YHR027C, strain rpn1, active compounds read low 0.0639 | locus YHR142W, strain chs7, active compounds read low 0.0788 | locus YJL092W, strain hpr5, active compounds read low 0.0644 | locus YJL095W, strain BCK1 (second series), active compounds read low 0.17 | locus YJL115W, strain asf1, active compounds read low 0.0925 | locus YJL129C, strain trk1, active compounds read low 0.0869 | locus YJL154C, strain vps35, active compounds read low 0.0659 | locus YJL164C, strain tpk1, active compounds read low 0.13 | locus YJL166W, strain qcr8, active compounds read low 0.0729 | locus YJL187C, strain SWE1, active compounds read low 0.468 | locus YKL160W, strain elf1, active compounds read low 0.139 | locus YKR026C, strain gcn3, active compounds read low 0.441 | locus YKR091W, strain srl3, active compounds read low 0.559 | locus YLL001W, strain dnm1, active compounds read low 0.0623 | locus YLL026W, active compounds read low 0.0653 | locus YLL041C, strain sdh2, active compounds read low 0.411 | locus YLR027C, strain aat2, active compounds read low 0.0601 | locus YLR221C, strain rsa3, active compounds read low 0.0673 | locus YLR258W, strain gsy2, active compounds read low 0.0927 | locus YLR262C, strain YPT6 (second series), active compounds read low 0.0974 | locus YLR320W, strain mms22, active compounds read low 0.104 | locus YLR342W, strain FKS1, active compounds read low 0.0913 | locus YLR357W, strain rsc2, active compounds read low 0.133 | locus YLR370C, strain arc18, active compounds read low 0.0613 | locus YLR384C, strain iki3, active compounds read low 0.0647 | locus YML120C, strain ndi1, active compounds read low 0.0595 | locus YMR058W, strain fet3, active compounds read low 0.0623 | locus YMR125W, strain sto1, active compounds read low 0.309 | locus YMR129W, active compounds read low 0.0614 | locus YMR205C, strain PFK2, active compounds read low 0.193 | locus YMR231W, strain pep5, active compounds read low 0.095 | locus YNL071W, strain lat1, active compounds read low 0.0658 | locus YNL209W, strain ssb2, active compounds read low 0.0612 | locus YNL248C, strain rpa49, active compounds read low 0.0783 | locus YNL322C, strain KRE1 (second series), active compounds read low 0.0713 | locus YNR049C, strain mso1, active compounds read low 0.0601 | locus YOR001W, strain rrp6, active compounds read low 0.0692 | locus YOR070C, strain gyp1, active compounds read low 0.0654 | locus YOR080W, strain dia2, active compounds read low 0.0699 | locus YOR083W, strain WHI5, active compounds read low 0.227 | locus YOR106W, strain vam3, active compounds read low 0.0676 | locus YOR265W, strain rbl2, active compounds read low 0.0664 | locus YOR270C, strain vph1, active compounds read low 0.0928 | locus YOR290C, strain snf2, active compounds read low 0.0671 | locus YPL051W, strain arl3, active compounds read low 0.0788 | locus YPL078C, strain atp4, active compounds read low 0.0695 | locus YPL106C, strain sse1, active compounds read low 0.117 | locus YPL240C, strain hsp82, active compounds read low 0.278
inactive: locus YAL013W, strain DEP1, active compounds read low 0.959 | locus YAL040C, strain CLN3, active compounds read low 0.969 and 1.02 | locus YBR021W, strain FUR4, active compounds read low 0.984 | locus YBR229C, strain ROT2, active compounds read low 0.998 | locus YCL029C, strain bik1, active compounds read low 0.963 | locus YCL061C, strain MRC1 (second series), active compounds read low 0.993 and 1.01 | locus YDL005C, strain med2, active compounds read low 0.937 | locus YDL035C, strain GPR1, active compounds read low 1.04 | locus YDL074C, strain BRE1, active compounds read low 0.976 | locus YDL101C, strain DUN1, active compounds read low 0.988 | locus YDL185W, strain tfp1, active compounds read low 0.971 | locus YDL192W, strain arf1, active compounds read low 0.995 | locus YDR101C, strain arx1, active compounds read low 0.983 | locus YDR150W, strain NUM1, active compounds read low 0.989 and 1 and 1.01 | locus YDR162C, strain NBP2, active compounds read low 1.01 | locus YDR318W, strain mcm21, active compounds read low 0.998 | locus YDR363W, strain ESC2, active compounds read low 0.982 and 0.999 | locus YDR388W, active compounds read low 0.99 | locus YDR502C, strain sam2, active compounds read low 0.992 | locus YEL061C, strain CIN8, active compounds read low 0.996 | locus YER002W, strain NOP16, active compounds read low 0.995 and 1 | locus YER110C, active compounds read low 0.977 | locus YER155C, strain BEM2, active compounds read low 0.989 | locus YER167W, strain BCK2, active compounds read low 0.986 | locus YGL078C, strain dbp3, active compounds read low 0.99 | locus YGL086W, strain mad1, active compounds read low 1 | locus YGL248W, strain PDE1, active compounds read low 0.98 | locus YGR078C, strain PAC10, active compounds read low 0.99 and 1.04 | locus YGR135W, strain pre9, active compounds read low 0.952 | locus YGR252W, strain gcn5, active compounds read low 0.997 | locus YHR030C, strain SLT2, active compounds read low 0.997 and 1 | locus YHR079C, strain IRE1 (second series), active compounds read low 0.995 | locus YHR079C, strain IRE1, active compounds read low 0.968 | locus YHR094C, strain hxt1, active compounds read low 0.976 | locus YHR129C, strain ARP1, active compounds read low 0.999 | locus YHR200W, strain rpn10, active compounds read low 0.999 | locus YIL066C, strain RNR3, active compounds read low 0.992 | locus YIL073C, strain SPO22, active compounds read low 0.912 | locus YIL125W, strain kgd1, active compounds read low 1 | locus YIR030C, strain dcg1, active compounds read low 0.973 | locus YJL095W, strain BCK1, active compounds read low 0.966 and 1.01 | locus YJL134W, strain LCB3, active compounds read low 0.998 | locus YJL168C, strain set2, active compounds read low 0.996 | locus YJL187C, strain SWE1 (second series), active compounds read low 0.977 | locus YJR043C, strain POL32, active compounds read low 1.05 | locus YJR066W, strain TOR1, active compounds read low 0.994 | locus YJR075W, strain HOC1, active compounds read low 1.02 | locus YKL009W, strain mrt4, active compounds read low 0.97 | locus YKL068W, active compounds read low 0.98 | locus YKL085W, strain MDH1 (second series), active compounds read low 0.988 | locus YKL085W, strain MDH1, active compounds read low 0.988 | locus YKR001C, strain vps1, active compounds read low 0.988 | locus YLR039C, strain RIC1, active compounds read low 0.972 | locus YLR058C, strain SHM2, active compounds read low 0.979 | locus YLR102C, strain apc9, active compounds read low 0.987 | locus YLR113W, strain HOG1, active compounds read low 1.06 | locus YLR262C, strain YPT6, active compounds read low 0.963 | locus YLR268W, strain sec22, active compounds read low 0.999 | locus YLR330W, strain CHS5, active compounds read low 0.989 | locus YLR342W, strain FKS1 (second series), active compounds read low 1.02 | locus YLR371W, strain rom2, active compounds read low 0.997 | locus YLR418C, strain cdc73, active compounds read low 0.967 | locus YML016C, strain PPZ1, active compounds read low 0.997 | locus YML032C, strain rad52, active compounds read low 1.01 | locus YML124C, strain tub3, active compounds read low 0.994 | locus YMR078C, strain ctf18, active compounds read low 0.978 | locus YMR223W, strain ubp8, active compounds read low 0.978 | locus YMR263W, strain SAP30, active compounds read low 0.991 | locus YMR307W, strain GAS1, active compounds read low 1.01 and 0.995 and 1.02 | locus YNL067W, strain RPL9B, active compounds read low 0.973 | locus YNL128W, strain TEP1, active compounds read low 1.02 and 0.999 | locus YNL153C, strain GIM3, active compounds read low 0.983 and 1.03 | locus YNL175C, strain NOP13, active compounds read low 0.978 and 1.02 | locus YNL183C, strain NPR1, active compounds read low 1 | locus YNL197C, strain WHI3, active compounds read low 1.01 and 0.977 | locus YNL224C, strain SQS1, active compounds read low 0.978 and 1.01 | locus YNL233W, strain BNI4, active compounds read low 0.972 | locus YNL250W, strain rad50, active compounds read low 1.01 | locus YNL271C, strain bni1, active compounds read low 0.996 | locus YNL298W, strain CLA4, active compounds read low 0.997 | locus YNL307C, strain MCK1, active compounds read low 0.999 | locus YNL322C, strain KRE1, active compounds read low 0.977 and 1.02 | locus YNR052C, strain pop2, active compounds read low 0.997 | locus YOL012C, strain htz1 0.863 | locus YOL147C, strain pex11, active compounds read low 0.984 | locus YOR061W, strain CKA2, active compounds read low 0.998 | locus YOR069W, strain VPS5, active compounds read low 0.996 | locus YOR083W, strain WHI5 (second series), active compounds read low 1 and 0.957 | locus YOR136W, strain idh2, active compounds read low 1.01 | locus YOR144C, strain elg1, active compounds read low 0.996 | locus YOR184W, strain ser1, active compounds read low 0.995 | locus YOR231W, strain MKK1, active compounds read low 1.02 | locus YOR316C, strain cot1, active compounds read low 1 | locus YPL241C, strain CIN2, active compounds read low 0.995 and 1.01 | locus YPL256C, strain CLN2, active compounds read low 0.991 | locus YPR119W, strain clb2, active compounds read low 0.997 | locus YPR141C, strain kar3, active compounds read low 0.962 | locus YPR163C, strain tif3, active compounds read low 0.989 | locus YPR167C, strain met16, active compounds read low 1.01 | strain wtn01, active compounds read low 0.996
